According to PubChem BioAssay (EPA / NIEHS):
Calls of active or inactive are those of the source. The calls were made as follows: active = hit-call score of the fitted dose curve at least 0.9, where 1 is the maximum; inactive = score below 0.9.

Tests used:
[1] = target: Bile acid receptor (Homo sapiens) (UniProt Q96RI1); test: ATG_IR1_CIS: Attagene CIS-FACTORIAL HepG2 Assay for human Nuclear Receptor Subfamily 1 Group H Member 4 (NR1H4), IR1 submotif (AID 2282946); details: IR1 reporter transcription, actives raise or lower the signal
Bile acid receptor (Homo sapiens), sequence (Q96RI1 whole entry, looked up): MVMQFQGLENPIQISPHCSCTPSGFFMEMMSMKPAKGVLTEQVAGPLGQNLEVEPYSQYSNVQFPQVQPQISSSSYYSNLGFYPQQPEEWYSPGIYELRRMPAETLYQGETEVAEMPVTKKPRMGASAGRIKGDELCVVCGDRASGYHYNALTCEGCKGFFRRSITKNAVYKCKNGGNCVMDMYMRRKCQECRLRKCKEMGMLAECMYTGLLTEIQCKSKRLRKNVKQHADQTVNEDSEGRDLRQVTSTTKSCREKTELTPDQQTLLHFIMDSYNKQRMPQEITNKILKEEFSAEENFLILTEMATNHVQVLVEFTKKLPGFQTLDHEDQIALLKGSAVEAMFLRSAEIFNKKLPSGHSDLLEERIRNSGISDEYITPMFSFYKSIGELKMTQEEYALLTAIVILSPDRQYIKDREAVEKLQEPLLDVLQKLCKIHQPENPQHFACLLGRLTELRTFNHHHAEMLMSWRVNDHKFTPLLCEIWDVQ
Procedure, shortened: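 Fluorescence of capillary-separated, HpaI-digested RT-PCR reporter products gave IR1-element mRNA induction in HepG2 cells 24 h after dosing. Endogenous transcription factors drove the cis-regulated reporters; activity was fitted bidirectionally against DMSO.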

[2] = ATG_ISRE_CIS: Attagene CIS-FACTORIAL HepG2 Assay for human Interferon Regulatory Factor 1 (IRF1) binding to an Interferon-Stimulated Response Element (ISRE) (AID 2282948); details: HepG2 ISRE cis-reporter (Attagene), mRNA transcription readout; actives raise or lower the signal
Procedure, shortened: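 Uses HepG2 liver cells transfected with cis-regulated reporters and measures mRNA 24 h post-dosing through RT-PCR, primer-extension labelling and capillary electrophoresis, with DMSO as negative control.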

[3] = ATG_M_32_CIS: Attagene CIS-FACTORIAL HepG2 Assay for M32 Transcription Factor (Internal Marker) (AID 2282949); details: HepG2 Attagene cis-factorial M32 reporter, mRNA; actives raise or lower the signal;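 also: background control marker of the multiplexed CIS panel rather than a real target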
Procedure, shortened: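 Using DMSO as baseline, bidirectional curve fits were applied to reporter mRNA signals. These came from transiently transfected HepG2 cells exposed for 24 h, with RNA analysed by RT-PCR, FAM primer extension, HpaI digestion and CE.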

[4] = ATG_M_06_CIS: Attagene CIS-FACTORIAL HepG2 Assay for M06 Transcription Factor (Internal Marker) (AID 2282950); details: HepG2 Attagene CIS-FACTORIAL M06 internal marker reporter; actives raise or lower the signal
Procedure, shortened: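 Read-out is fluorescence of labelled reporter cDNA fragments resolved by capillary electrophoresis after RT-PCR. Cells: HepG2 carrying transfected cis-promoter reporter units, treated 24 h. Gain or loss of signal fitted relative to DMSO.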

[5] = target: Hypoxia-inducible factor 1-alpha (Homo sapiens) (UniProt Q16665); test: ATG_HIF1a_CIS: Attagene CIS-FACTORIAL HepG2 Assay for human Hypoxia Inducible Factor 1 (HIF1A) (AID 2282951); details: HepG2 Attagene cis-factorial HIF1a reporter transcription; actives raise or lower the signal
Hypoxia-inducible factor 1-alpha (Homo sapiens), sequence (Q16665 whole entry, looked up): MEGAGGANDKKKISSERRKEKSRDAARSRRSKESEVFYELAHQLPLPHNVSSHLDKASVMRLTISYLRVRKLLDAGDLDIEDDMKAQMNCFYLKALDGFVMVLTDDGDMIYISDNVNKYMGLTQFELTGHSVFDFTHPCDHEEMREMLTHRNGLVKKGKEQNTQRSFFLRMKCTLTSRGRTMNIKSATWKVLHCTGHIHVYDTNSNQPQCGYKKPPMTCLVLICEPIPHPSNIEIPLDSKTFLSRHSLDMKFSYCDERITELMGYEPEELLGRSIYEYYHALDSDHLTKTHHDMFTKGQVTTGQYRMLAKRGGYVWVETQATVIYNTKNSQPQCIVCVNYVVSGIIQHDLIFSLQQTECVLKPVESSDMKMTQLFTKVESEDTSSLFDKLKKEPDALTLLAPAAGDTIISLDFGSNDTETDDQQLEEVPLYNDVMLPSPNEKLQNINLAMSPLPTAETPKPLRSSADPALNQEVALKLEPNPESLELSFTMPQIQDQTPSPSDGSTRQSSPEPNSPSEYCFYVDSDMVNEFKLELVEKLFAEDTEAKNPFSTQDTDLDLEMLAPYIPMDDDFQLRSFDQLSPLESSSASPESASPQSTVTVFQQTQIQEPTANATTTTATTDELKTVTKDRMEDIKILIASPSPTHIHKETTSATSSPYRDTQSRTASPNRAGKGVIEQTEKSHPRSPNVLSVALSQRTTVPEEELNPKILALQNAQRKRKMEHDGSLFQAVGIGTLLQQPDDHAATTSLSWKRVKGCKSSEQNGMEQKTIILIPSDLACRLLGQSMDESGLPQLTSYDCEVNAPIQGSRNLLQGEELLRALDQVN
Procedure, shortened: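 Dosed 24 h, transfected HepG2 cells yielded total RNA whose reporter transcripts were RT-PCR-amplified and sized by capillary electrophoresis using fluorescent labelling; DMSO defined baseline, with gain and loss of signal both fitted.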

[6] = target: Hepatocyte nuclear factor 6 (Homo sapiens) (UniProt Q9UBC0); test: ATG_HNF6_CIS: Attagene CIS-FACTORIAL HepG2 Assay for human Hepatocyte Nuclear Factor 6 (HNF6) (AID 2282952); details: HepG2 Attagene cis-factorial HNF6 reporter transcription; actives raise or lower the signal
Hepatocyte nuclear factor 6 (Homo sapiens), sequence (Q9UBC0 whole entry, looked up): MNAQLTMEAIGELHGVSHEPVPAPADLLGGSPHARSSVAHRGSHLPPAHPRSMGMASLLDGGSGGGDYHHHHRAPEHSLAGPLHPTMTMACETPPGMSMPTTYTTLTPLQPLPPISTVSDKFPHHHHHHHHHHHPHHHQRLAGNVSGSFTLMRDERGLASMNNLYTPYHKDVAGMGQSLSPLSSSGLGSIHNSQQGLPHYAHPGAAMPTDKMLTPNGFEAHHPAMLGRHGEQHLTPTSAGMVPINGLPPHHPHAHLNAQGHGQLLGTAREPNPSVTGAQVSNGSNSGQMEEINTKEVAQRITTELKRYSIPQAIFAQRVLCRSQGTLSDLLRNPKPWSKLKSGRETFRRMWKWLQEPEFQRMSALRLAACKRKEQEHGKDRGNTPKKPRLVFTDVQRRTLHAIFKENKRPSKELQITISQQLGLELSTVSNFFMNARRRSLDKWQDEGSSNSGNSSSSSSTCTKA
Procedure, shortened: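 Endogenous transcription factor activity in human HepG2 liver cells was captured through cis-regulated reporter constructs. After 24 h treatment, reporter mRNA was measured by RT-PCR with capillary electrophoresis, and activity was fitted in both directions relative to DMSO.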

[7] = target: Heat shock factor protein 1 (Homo sapiens) (UniProt Q00613); test: ATG_HSE_CIS: Attagene CIS-FACTORIAL HepG2 Assay for human Heat Shock Transcription Factor 1 (HSE) (AID 2282953); details: HepG2 HSE cis-reporter, Attagene RNA transcription; actives raise or lower the signal
Heat shock factor protein 1 (Homo sapiens), sequence (Q00613 whole entry, looked up): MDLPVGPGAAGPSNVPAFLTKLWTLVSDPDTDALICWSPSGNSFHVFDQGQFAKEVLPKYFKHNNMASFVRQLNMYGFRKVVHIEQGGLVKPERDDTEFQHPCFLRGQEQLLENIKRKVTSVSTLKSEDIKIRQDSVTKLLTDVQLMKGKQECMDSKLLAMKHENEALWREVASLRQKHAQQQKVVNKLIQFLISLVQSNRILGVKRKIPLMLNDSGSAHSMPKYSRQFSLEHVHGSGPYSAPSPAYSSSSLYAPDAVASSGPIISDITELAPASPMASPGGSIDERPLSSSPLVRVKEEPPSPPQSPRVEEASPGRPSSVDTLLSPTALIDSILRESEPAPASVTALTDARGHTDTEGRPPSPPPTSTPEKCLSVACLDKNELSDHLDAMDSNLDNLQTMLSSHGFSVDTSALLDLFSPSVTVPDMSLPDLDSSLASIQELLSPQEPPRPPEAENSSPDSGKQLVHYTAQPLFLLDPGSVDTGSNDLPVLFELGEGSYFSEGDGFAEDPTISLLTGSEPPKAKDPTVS
Procedure, shortened: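 HepG2, transient MRTU transfection, cis-promoter reporters (endogenous TF activity). 24 h compound. RNA → oligo(dT) RT → PCR → 6-FAM primer extension → HpaI cut → CE. Bidirectional fit vs DMSO.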

[8] = ATG_MRE_CIS: Attagene CIS-FACTORIAL HepG2 Assay for human Metal Responsive Element (MRE) (AID 2282954); details: HepG2 MRE cis-reporter transcription, Attagene multiplex; actives raise or lower the signal
Procedure, shortened: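 RT-PCR/capillary electrophoresis readout of reporter mRNA, 24 h post-dosing, in HepG2 cells transfected with multiplexed cis-regulated reporter constructs. Gain or loss of signal fitted bidirectionally against DMSO baseline.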

[9] = target: Paired box protein Pax-6 (Homo sapiens) (UniProt P26367); test: ATG_Pax6_CIS: Attagene CIS-FACTORIAL HepG2 Assay for human Paired Box 6 (PAX6) (AID 2282956); details: HepG2 CIS-FACTORIAL PAX6 reporter transcription, RNA readout; actives raise or lower the signal
Paired box protein Pax-6 (Homo sapiens), sequence (P26367 whole entry, looked up): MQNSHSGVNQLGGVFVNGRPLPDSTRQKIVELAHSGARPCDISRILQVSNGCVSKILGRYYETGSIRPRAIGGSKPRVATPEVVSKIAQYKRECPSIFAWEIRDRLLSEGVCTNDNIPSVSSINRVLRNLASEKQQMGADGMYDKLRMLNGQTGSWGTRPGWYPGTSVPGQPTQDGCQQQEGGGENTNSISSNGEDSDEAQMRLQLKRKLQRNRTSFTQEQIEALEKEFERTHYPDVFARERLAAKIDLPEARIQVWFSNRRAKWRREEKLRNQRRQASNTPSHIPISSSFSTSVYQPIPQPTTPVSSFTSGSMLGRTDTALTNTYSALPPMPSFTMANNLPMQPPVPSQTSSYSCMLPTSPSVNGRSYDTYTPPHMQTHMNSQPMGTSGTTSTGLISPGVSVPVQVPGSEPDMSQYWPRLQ
Procedure, shortened: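 DMSO-referenced bidirectional fits of reporter mRNA fluorescence; HepG2 with transient cis-promoter MRTUs, 24 h post-dose, RT-PCR plus capillary electrophoresis detection.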

[10] = ATG_PXRE_CIS: Attagene CIS-FACTORIAL HepG2 Assay for human Pregnane X Receptor Element (PXRE) (AID 2282957); details: HepG2 Attagene CIS-FACTORIAL PXRE reporter, mRNA; actives raise or lower the signal
Procedure, shortened: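 Endogenous transcription factor activity in HepG2 was gauged through induction of reporter mRNA driven by a cis-regulating promoter element, sampled 24 h post-treatment. Activity was fitted in both directions against DMSO negative control.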

[11] = ATG_PPRE_CIS: Attagene CIS-FACTORIAL HepG2 Assay for human Peroxisome Proliferator-activated Response Element (PPRE) (AID 2282958); details: HepG2 PPRE cis-element reporter, Attagene transcription factor profiling; actives raise or lower the signal
Procedure, shortened: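 Measured endpoint: PPRE-controlled reporter mRNA, detected by RT-PCR and capillary electrophoresis fluorescence, from transiently transfected HepG2 cells 24 h after dosing. Curves fitted in both directions using DMSO baseline.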

[12] = ATG_RORE_CIS: Attagene CIS-FACTORIAL HepG2 Assay for human RAR-related Orphan Receptor Element (RORE) (AID 2282959); details: HepG2 Attagene cis-factorial RORE reporter, mRNA; actives raise or lower the signal
Procedure, shortened: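 Transiently transfected HepG2 reporter cells were treated 24 h. Reporter transcripts were detected by RT-PCR and capillary electrophoresis, with bidirectional fitting against DMSO.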

[13] = ATG_Sox_CIS: Attagene CIS-FACTORIAL HepG2 Assay for human SRY-box transcription factor (SOX) (AID 2282960); details: HepG2 Attagene cis-factorial SOX reporter, mRNA; actives raise or lower the signal
Procedure, shortened: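 Gain- or loss-of-signal endpoint, fitted bidirectionally with DMSO as negative control. Based on reporter mRNA from transfected HepG2 cells harvested 24 h post-treatment and quantified via RT-PCR and capillary electrophoresis.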

[14] = target: Transcription factor Sp1 (Homo sapiens) (UniProt P08047); test: ATG_Sp1_CIS: Attagene CIS-FACTORIAL HepG2 Assay for human Specificity Protein 1 (Sp1) (AID 2282961); details: HepG2 Sp1 cis-reporter transcription, actives raise or lower the signal
Transcription factor Sp1 (Homo sapiens), sequence (P08047 whole entry, looked up, the tested form may be a part): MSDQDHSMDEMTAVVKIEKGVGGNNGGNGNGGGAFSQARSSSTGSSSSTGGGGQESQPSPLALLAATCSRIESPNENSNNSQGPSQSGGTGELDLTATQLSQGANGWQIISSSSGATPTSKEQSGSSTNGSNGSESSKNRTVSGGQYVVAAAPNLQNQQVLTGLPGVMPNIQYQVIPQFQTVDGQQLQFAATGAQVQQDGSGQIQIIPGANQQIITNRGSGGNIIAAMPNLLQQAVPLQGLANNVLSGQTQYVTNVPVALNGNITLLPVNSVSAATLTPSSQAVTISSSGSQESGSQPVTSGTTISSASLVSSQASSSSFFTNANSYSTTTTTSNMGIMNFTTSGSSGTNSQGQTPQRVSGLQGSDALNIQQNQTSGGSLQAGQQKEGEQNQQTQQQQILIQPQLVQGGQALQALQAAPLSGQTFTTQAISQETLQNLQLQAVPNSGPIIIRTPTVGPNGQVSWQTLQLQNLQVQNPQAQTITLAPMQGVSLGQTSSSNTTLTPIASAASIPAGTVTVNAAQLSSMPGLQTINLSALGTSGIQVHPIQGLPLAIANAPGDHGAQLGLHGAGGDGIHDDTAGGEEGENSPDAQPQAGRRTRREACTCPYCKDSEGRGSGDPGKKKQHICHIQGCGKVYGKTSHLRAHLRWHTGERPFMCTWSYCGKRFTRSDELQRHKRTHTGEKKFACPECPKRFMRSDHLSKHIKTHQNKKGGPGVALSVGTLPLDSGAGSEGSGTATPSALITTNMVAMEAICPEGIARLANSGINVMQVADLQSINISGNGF
Procedure, shortened: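 Endpoint reflects endogenous Sp1 transcriptional activity, not an exogenous fusion protein: HepG2 cells with transfected cis-regulated reporters, 24 h dosing, RT-PCR/capillary electrophoresis mRNA read-out, DMSO-normalised bidirectional fit.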

[15] = ATG_SREBP_CIS: Attagene CIS-FACTORIAL HepG2 Assay for human Sterol Regulatory Element Binding (SREBP) (AID 2282962); details: HepG2 Attagene cis-factorial SREBP reporter, mRNA; actives raise or lower the signal
Procedure, shortened: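 In this cis-format assay, HepG2 liver cells express reporters controlled by promoter elements responsive to native transcription factors. Exposure lasts 24 h; reporter mRNA fluorescence from capillary electrophoresis gives the signal, fitted bidirectionally against DMSO.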

[16] = target: Signal transducer and activator of transcription 3 (Homo sapiens) (UniProt P40763); test: ATG_STAT3_CIS: Attagene CIS-FACTORIAL HepG2 Assay for human Signal Transducer and Activator of Transcription 3 (STAT3) (AID 2282963); details: HepG2, Attagene cis-factorial STAT3 reporter transcription; actives raise or lower the signal
Signal transducer and activator of transcription 3 (Homo sapiens), sequence (P40763 whole entry, looked up, the tested form may be a part): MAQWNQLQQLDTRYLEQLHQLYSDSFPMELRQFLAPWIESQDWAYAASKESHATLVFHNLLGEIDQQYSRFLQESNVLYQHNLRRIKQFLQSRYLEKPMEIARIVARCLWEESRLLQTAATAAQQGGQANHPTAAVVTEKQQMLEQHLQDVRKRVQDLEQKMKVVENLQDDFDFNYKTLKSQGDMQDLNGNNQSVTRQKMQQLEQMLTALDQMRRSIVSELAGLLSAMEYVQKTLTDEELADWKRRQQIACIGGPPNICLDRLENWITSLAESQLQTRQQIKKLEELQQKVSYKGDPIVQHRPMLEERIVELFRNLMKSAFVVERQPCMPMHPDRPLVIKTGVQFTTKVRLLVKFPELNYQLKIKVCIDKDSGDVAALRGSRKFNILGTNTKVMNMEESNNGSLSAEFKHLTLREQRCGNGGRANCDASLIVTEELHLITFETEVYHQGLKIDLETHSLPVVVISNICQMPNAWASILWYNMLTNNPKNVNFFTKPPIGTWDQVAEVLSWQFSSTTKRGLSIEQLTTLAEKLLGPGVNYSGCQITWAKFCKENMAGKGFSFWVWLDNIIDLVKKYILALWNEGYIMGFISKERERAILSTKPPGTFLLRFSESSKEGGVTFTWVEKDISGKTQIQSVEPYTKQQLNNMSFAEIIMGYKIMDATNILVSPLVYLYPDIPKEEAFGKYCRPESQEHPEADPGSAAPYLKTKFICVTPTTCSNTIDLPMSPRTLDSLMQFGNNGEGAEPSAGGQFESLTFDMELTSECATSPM
Procedure, shortened: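 Readout: fluorescent reporter mRNA fragments resolved by capillary electrophoresis. Setup: HepG2 transfected with MRTUs reporting endogenous transcription-factor activity, dosed 24 h. Gain or loss of signal fitted bidirectionally against DMSO control.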

[17] = ATG_TA_CIS: Attagene CIS-FACTORIAL HepG2 Assay for human TA Basal Promoter (AID 2282964); details: HepG2 Attagene CIS-factorial TA basal promoter reporter; actives raise or lower the signal
Procedure, shortened: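 Read-out: fluorescent reporter-transcript fragments resolved by capillary electrophoresis after RT-PCR and HpaI digestion. Source: HepG2 cells carrying transiently transfected multi-reporter cis constructs, treated 24 h. Endpoint fitted bidirectionally relative to DMSO.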

[18] = ATG_TCF_b_cat_CIS: Attagene CIS-FACTORIAL HepG2 Assay for human T-Cell-Factor with beta-catenin (TCF/b-cat) (AID 2282965); details: HepG2 TCF/beta-catenin cis-reporter transcription, actives raise or lower the signal
Procedure, shortened: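 HepG2, transient MRTU transfection, cis-element-driven reporters (endogenous TFs). 24 h compound exposure. Readout: reporter mRNA by RT-PCR + 6-FAM primer extension, HpaI digest, capillary electrophoresis. Gain/loss fit vs DMSO baseline.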

[19] = ATG_PBREM_CIS: Attagene CIS-FACTORIAL HepG2 Assay for human Phenobarbital-responsive Enhancer Module (PBREM) (AID 2282955); details: HepG2 PBREM cis-reporter, Attagene multiplexed transcription; actives raise or lower the signal
Procedure, shortened: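 Transfected liver-derived HepG2 cells exposed 24 h; PBREM reporter transcript quantified via RT-PCR and capillary electrophoresis, with activity in either direction referenced to DMSO.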

Measured: outcome

Nc1ccccc1[N+](=O)[O-]
not listed: [19]
inactive: all other assays above

CCOC(=O)CCc1ccccc1
not listed: [4] | [9] | [12] | [19]
inactive: all other assays above

O=C(O)CCCCCCCCCCCC(=O)O
not listed: [19]
inactive: all other assays above

CC1CCC(C(C)C)C(O)C1 (configuration not stated)
not listed: [7] | [9] | [12]
inactive: all other assays above
